These results are taken from ChEMBL document CHEMBL3988442, “University of Dundee, Small-Polar-MMV Screening Library” (2021).

Set-up in all cases: scale not given: direction of the effect not stated beside the values
The target of assay [1] is Protein translocase subunit SecA (Escherichia coli (strain K12)) (UniProt P10408). Nature of the assay: Assay to Identify E. coli SecA ATPase Inhibitors. Particulars: 30 µM. The format is functional.
In assay [2] the target is T1, Ubiquitin-activating enzyme e1, putative (Leishmania donovani (strain BPK282A1)) (UniProt E9BSI1).
T1 sequence (whole entry): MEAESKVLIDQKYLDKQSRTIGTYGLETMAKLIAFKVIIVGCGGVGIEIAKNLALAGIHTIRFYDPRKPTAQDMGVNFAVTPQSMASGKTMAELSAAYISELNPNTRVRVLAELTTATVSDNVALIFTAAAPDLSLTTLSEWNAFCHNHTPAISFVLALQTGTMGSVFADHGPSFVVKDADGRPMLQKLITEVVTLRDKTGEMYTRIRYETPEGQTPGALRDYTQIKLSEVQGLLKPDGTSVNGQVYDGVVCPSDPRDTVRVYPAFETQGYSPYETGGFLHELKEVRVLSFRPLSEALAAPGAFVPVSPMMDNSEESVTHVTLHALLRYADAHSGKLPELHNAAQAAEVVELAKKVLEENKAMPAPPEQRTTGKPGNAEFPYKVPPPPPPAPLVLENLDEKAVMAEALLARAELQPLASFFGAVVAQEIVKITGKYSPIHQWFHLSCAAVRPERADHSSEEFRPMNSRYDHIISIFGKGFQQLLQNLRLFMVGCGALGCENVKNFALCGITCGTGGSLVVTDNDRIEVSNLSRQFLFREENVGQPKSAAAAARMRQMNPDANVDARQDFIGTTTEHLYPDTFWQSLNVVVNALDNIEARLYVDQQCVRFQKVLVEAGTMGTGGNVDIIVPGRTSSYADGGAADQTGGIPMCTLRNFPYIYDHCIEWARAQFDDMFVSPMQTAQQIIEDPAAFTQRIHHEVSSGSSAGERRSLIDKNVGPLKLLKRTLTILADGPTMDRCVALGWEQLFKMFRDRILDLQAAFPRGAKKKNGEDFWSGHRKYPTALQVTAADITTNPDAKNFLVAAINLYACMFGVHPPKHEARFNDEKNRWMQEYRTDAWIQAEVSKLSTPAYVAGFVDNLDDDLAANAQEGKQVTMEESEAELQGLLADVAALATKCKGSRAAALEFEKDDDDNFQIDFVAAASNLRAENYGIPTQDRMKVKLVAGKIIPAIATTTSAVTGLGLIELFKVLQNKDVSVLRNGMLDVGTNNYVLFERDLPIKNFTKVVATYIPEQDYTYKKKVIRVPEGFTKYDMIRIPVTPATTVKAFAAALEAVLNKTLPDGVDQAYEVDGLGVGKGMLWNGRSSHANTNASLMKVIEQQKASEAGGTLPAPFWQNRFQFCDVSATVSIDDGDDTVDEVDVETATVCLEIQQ
Nature of the assay: Leishmania donovani Ubiquitin Activating Enzyme (LdE1). It is filed as functional. Particulars: 30 µM.

Assay [3] has as its target T2, Aspartate--tRNA(Asp/Asn) ligase (Mycobacterium tuberculosis (strain ATCC 25618 / H37Rv)) (UniProt P9WFW3). Also: in the data most compounds retested in dose-response had high values.
T2 sequence (whole entry): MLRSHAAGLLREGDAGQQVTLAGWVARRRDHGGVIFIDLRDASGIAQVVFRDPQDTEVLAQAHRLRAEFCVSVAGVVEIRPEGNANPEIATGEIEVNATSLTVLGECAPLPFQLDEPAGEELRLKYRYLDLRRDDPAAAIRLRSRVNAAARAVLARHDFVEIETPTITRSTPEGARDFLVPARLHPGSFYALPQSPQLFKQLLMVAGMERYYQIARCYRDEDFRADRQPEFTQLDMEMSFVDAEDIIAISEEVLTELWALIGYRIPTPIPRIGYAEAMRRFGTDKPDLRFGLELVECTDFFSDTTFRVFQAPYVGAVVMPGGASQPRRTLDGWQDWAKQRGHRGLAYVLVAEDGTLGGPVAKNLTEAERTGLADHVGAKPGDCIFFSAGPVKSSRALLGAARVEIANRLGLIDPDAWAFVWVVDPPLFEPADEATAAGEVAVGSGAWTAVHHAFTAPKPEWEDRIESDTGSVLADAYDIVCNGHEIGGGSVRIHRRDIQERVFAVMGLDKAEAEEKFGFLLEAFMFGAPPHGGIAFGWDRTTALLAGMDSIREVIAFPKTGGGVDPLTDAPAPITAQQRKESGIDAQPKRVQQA
Nature of the assay: Assay for Asp RNA synthetase-1 from Mycobacterium tuberculosis. The format is functional. Particulars: 30 µM.

Assay [4] deals with AMP-activated protein kinase, AMPK (Homo sapiens) (UniProt P54646+O43741+P54619+Q9UGJ0+Q9Y478+Q13131+Q9UGI9). Briefly: AMP-dependent Kinase enzyme assay. An in vitro enzyme assay that detects ADP turnover that is directly proportional to AMPK activity. This uses naive AMPK that is activated during the assay with MK-8722. It is filed as functional. Particulars: 30 µM.
For assay [5], the target named is Sialic acid-binding Ig-like lectin 9 (Homo sapiens) (UniProt Q9Y336). Nature of the assay: Hs-Siglec9 ALPHAscreen SOP 20170721. Particulars: 10 µM.
Sequence of Sialic acid-binding Ig-like lectin 9 (Homo sapiens) (Q9Y336 whole entry): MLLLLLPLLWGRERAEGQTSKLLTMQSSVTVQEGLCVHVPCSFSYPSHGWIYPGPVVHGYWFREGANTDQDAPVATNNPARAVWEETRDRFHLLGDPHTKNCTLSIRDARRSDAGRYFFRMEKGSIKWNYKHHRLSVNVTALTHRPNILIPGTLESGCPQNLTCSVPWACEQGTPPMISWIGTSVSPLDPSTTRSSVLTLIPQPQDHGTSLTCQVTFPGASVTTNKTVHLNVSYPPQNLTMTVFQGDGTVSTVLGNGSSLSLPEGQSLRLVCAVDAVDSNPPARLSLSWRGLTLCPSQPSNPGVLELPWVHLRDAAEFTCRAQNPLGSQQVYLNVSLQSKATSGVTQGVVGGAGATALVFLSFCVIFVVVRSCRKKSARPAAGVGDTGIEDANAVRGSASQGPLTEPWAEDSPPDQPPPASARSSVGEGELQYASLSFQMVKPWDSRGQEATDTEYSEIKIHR
The test system of assay [6] is Trypanosoma cruzi. Nature of the assay: Trypanosoma cruzi phosphomannomutase and mannose-1-phosphate guanylyltransferase assay. Particulars: 10 µM. It is filed as functional.
The target of assay [7] is T3, Arginase-2, mitochondrial (Homo sapiens) (UniProt P78540).
T3 sequence (whole entry): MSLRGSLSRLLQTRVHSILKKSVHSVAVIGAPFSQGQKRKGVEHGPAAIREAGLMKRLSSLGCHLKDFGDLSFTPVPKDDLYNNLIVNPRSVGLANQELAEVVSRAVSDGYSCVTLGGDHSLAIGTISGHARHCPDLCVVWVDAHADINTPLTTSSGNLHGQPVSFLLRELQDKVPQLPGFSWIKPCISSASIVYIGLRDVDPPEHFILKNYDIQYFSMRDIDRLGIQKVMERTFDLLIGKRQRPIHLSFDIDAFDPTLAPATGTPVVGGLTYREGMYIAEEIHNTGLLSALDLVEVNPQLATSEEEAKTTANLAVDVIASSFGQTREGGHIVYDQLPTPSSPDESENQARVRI
Briefly: in vitro enzyme assay to detect the production of urea directly proportional to the activity of Arginase II. Also: in the data most compounds retested in dose-response had high values. The format is functional. Particulars: 33.3 µM.

For assay [8], the target named is T4, Proteasome subunit beta (Trypanosoma cruzi) (UniProt O96673).
T4 sequence (whole entry): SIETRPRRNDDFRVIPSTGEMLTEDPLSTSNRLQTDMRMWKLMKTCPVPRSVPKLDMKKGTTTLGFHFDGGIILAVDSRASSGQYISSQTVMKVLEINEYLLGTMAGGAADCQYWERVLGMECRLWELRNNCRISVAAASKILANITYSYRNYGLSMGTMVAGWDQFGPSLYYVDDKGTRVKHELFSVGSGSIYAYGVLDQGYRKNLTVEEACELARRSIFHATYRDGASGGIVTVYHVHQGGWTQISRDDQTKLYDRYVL
Briefly: Trypanosoma cruzi proteasome chymotrypsin-like activity (TcProtChymo) assay. Also: in the data most compounds retested in dose-response had high values. Particulars: 9.37 µM. It is filed as functional.

For assay [9], the species on record is Homo sapiens. Nature of the assay: To identify inhibition of the IFN signalling (Jak-Stat) pathway via expression of an eGFP reporter gene under the control of an IFN-stimulated response element (ISRE) containing MxA promoter. It is filed as functional. Particulars: 30 µM.
The target of assay [10] is T5, Tyrosyl-tRNA synthetase, putative (Trypanosoma cruzi (strain CL Brener)) (UniProt Q4DSP6).
T5 sequence (whole entry): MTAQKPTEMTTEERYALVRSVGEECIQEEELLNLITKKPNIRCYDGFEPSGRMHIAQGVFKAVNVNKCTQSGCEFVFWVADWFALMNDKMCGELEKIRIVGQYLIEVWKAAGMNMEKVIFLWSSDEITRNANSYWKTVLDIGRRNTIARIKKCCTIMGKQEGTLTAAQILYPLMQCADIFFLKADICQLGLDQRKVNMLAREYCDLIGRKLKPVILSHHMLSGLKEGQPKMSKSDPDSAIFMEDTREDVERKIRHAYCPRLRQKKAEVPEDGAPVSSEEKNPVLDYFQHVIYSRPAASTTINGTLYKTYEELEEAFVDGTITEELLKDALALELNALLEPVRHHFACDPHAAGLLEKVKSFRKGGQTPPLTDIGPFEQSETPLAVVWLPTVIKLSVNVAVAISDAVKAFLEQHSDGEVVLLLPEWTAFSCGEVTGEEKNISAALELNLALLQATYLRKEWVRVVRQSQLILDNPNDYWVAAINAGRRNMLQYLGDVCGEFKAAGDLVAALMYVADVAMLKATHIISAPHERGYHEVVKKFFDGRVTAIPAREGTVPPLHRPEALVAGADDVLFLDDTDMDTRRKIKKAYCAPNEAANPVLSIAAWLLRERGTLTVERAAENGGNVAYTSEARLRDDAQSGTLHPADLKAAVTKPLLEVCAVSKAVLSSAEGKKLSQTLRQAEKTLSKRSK
Nature of the assay: Trypanosoma cruzi tyrosyl tRNA synthetase (TcYRS) _High Tyrosine SOP. Also: in the data most compounds retested in dose-response had high values. It is filed as functional. Particulars: 30 µM.

Assay [11] concerns the target T5, Tyrosyl-tRNA synthetase, putative (Trypanosoma cruzi (strain CL Brener)). Nature of the assay: Trypanosoma cruzi tyrosyl tRNA synthetase (TcYRS) SOP. It is filed as functional. Particulars: 30 µM.
Assay [12] deals with Chromo domain-containing protein 1 (Saccharomyces cerevisiae (strain ATCC 204508 / S288c) (Baker's yeast)) (UniProt P32657). Briefly: ScCHD-1 Enzyme Inhibition Assay. Also: in the data most compounds retested in dose-response had high values. Particulars: 30 µM. The format is functional.
Sequence of Chromo domain-containing protein 1 (Saccharomyces cerevisiae (strain ATCC 204508 / S288c) (Baker's yeast)) (P32657 whole entry, the tested form may be a part): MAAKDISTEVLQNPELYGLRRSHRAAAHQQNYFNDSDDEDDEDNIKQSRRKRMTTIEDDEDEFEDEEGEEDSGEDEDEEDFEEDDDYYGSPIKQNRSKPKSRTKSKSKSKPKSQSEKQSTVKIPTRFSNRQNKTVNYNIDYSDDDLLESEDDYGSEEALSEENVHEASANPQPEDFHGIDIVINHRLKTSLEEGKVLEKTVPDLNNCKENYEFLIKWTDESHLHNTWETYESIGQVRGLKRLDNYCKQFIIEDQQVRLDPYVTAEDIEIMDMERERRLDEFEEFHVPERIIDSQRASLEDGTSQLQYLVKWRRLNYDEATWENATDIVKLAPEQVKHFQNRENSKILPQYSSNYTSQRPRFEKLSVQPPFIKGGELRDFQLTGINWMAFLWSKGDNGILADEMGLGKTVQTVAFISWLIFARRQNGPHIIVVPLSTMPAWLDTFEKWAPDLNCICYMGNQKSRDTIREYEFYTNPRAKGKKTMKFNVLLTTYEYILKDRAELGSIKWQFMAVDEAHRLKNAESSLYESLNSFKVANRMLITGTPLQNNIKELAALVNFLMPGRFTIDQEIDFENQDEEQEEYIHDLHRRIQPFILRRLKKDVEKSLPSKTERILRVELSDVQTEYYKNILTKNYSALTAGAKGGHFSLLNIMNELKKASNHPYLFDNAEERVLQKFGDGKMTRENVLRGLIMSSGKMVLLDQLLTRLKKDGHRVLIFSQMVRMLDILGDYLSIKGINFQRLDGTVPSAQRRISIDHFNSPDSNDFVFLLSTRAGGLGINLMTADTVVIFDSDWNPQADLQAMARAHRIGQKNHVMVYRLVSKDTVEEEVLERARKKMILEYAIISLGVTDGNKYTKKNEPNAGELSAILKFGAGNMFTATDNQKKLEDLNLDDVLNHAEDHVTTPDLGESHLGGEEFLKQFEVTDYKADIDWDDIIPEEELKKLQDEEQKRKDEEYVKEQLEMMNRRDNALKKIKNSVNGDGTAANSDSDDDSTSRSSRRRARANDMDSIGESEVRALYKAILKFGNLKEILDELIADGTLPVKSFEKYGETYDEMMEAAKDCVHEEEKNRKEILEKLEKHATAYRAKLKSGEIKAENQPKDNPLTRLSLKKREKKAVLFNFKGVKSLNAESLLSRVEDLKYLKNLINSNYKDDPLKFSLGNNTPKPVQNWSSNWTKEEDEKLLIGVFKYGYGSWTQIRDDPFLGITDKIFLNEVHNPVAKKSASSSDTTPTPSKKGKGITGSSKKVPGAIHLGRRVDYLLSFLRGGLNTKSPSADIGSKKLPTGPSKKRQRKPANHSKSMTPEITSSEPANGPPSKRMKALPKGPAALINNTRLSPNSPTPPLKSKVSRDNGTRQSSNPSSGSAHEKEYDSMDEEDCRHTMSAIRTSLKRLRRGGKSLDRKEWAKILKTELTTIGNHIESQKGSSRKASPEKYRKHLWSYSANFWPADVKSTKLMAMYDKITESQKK
Assay [13] addresses Shiga toxin 2 (Escherichia coli O157:H7) (UniProt P09385+P09386). Nature of the assay: E. coli 0.157:H7 Shiga Toxin SOP - stx2 screening assay. Particulars: 30 µM. The format is functional.

For part of these data: Potency and affinity values are given separately.

Sequence of Protein translocase subunit SecA (Escherichia coli (strain K12)) (P10408 whole entry): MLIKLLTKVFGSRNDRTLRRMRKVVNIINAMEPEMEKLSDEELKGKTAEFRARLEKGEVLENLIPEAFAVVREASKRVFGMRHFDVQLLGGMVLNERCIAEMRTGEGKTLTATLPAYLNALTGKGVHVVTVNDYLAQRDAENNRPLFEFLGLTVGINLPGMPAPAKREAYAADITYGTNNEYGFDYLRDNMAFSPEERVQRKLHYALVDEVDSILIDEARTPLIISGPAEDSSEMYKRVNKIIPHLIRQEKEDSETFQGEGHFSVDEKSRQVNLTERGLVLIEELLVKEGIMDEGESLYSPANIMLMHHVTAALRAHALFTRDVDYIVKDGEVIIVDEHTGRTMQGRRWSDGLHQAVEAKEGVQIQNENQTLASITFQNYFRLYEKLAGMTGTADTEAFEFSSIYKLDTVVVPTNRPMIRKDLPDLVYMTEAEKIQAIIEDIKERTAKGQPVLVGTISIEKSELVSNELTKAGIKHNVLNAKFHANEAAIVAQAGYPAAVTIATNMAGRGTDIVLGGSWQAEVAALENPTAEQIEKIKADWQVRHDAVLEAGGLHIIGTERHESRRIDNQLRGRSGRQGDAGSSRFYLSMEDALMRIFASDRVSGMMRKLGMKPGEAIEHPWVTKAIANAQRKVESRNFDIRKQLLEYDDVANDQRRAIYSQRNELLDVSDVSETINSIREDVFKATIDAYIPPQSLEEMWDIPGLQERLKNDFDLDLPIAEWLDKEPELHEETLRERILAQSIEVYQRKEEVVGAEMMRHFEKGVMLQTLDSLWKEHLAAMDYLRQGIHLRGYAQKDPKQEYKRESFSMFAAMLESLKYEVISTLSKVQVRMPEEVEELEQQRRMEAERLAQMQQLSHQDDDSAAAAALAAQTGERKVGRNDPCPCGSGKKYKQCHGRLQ

Take `CSc1nccc(N2CCN(C)C3(CCNC(=O)CC3)C2)n1` (stereo not given): the Percent Effect in [1] was -5.63%; in assay [2], 8%; in [3] it was -0.126%; in assay [4], -1.22%; in [5], 2.82%; in assay [6], -1.66%. Also, the Percent Effect in assay [7] is 5.73%; in assay [8], 12.6%; in [9], -2.91%; in assay [10], 3.83%; in [11] it was 13.6%; in assay [12], -6.95%.
Turning to `O=C(Cc1ccc(-n2cccn2)cc1)N1CCN2CCCCC2C1` (stereo not given), the Percent Effect was -4.18% in assay [1]; -10.7% in [2]; -7.19% in assay [3]; 2.63% in [5]; -5.42% in assay [6]; 3.55% in [7]. Besides, the Percent Effect in assay [8] was 9.58%; in assay [9], 0.299%; in assay [13], -24.9%; in [10], 1.58%; in assay [11] it was 5.13%; in [12], -13.6%.
As for `CC(=O)N1CCN(Cc2ccccn2)CC2(CC(=O)N(C)C2)C1` (stereo not given), the Percent Effect in [1] is -0.0517%; in assay [2], -29.9%; in assay [3] it was -4.78%; in [5] it was 4%; in assay [6], 0.938%; in assay [7], -1.37%. For the same molecule, the Percent Effect is 3.35% in [8]; -20.2% in [9]; 2.99% in assay [13]; 6.76% in [10]; 7.5% in assay [11]; -1.54% in [12].
Turning to `CN(C)CCN1CCCC12CCN(C(=O)c1cccnc1)CC2`, the Percent Effect was -0.609% in assay [1]; 3.9% in [2]; 1.98% in assay [3]; -1.37% in assay [5]; 0.563% in [6]; 4.11% in assay [7]. The Percent Effect was 8.5% in assay [8]; -12.2% in [9]; -15.3% in assay [13]; 3.87% in [10]; 7.5% in assay [11]; 1.23% in [12].
With `NC(=O)CN1CCCN(C(=O)Cc2ccc(F)c(Br)c2)CC1`, the Percent Effect was -6.33% in assay [1]; 10.7% in assay [2]; -0.338% in [3]; -0.341% in assay [5]; -3.61% in [6]; -0.444% in assay [7]. Besides, the Percent Effect is 12.6% in assay [8]; -6.89% in [9]; -17.2% in assay [13]; 4.74% in [10]; 7.69% in assay [11]; -9.76% in assay [12].
